# From PubChem BioAssay
# Calls of active or inactive are those of the source. Unless noted, the rule behind the calls is not given here.
# Experiments:
# [1] = test system: Wnt5a (protein binding on small-molecule microarray); assay: small molecules binding Wnt5a protein – biophysical, small-molecule microarray, 635/667 nm fluorescence, primary screen (AID 1142); details: 635 nm fluorescence, higher = more signal;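 note: fluorescence read at 667 nm with signal to noise per printed feature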
# [2] = ATP-based viability of Huh7 replicon cells – cell-based, CellTiter-Glo luminescence, basal, 48 h, cytotoxicity control for HCV replication inhibitor project, primary screen (AID 1143); details: higher = more signal, called active from +8 up or from −8 down;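 note: Huh7 hepatoma cells carrying a hepatitis C replication reporter with no stimulus; test concentration not given here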
# [3] = Pseudomonas biofilm growth suppression – PAO1 strain, BacTiter-Glo luminescence, LB-PBS, primary screen (AID 1144); details: P. aeruginosa PAO1 biofilm, 12 h, higher = more signal
# [4] = basal CRE-LacZ reporter activity in PC12 – cell-based, unstimulated, primary screen (AID 1145); details: no forskolin, luminescence, 4.5 h, higher = more signal, called active from +8 up or from −8 down
# [5] = forskolin-driven CRE-LacZ activity in PC12 – cell-based, CRE-LacZ reporter, forskolin-stimulated, primary screen (AID 1146); details: luminescence, 4.5 h, higher = more signal, called active from +8 up or from −8 down;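 note: PC12 cells with 6xCRE LacZ reporter stimulated by forskolin 10 µM; beta-galactosidase reporter signal reflecting CREB driven transcription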
# [6] = target: Streptavidin (Streptomyces avidinii) (UniProt P22629); assay: compounds binding control protein streptavidin – biophysical, small-molecule microarray, 635/667 nm fluorescence, artefact control for SMM compound annotation, primary screen (AID 1147); details: higher = more signal;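 note: signal reflects streptavidin binding to arrayed compounds as a control protein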
# Streptavidin (Streptomyces avidinii), sequence (P22629 whole entry, looked up): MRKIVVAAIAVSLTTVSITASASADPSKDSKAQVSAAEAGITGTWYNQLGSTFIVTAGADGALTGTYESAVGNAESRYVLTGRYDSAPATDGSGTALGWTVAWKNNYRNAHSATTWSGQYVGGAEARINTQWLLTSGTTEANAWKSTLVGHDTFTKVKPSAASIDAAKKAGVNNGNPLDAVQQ
# [7] = probe aInhba binding on compound microarray – biochemical, small-molecule microarray, 635/667 nm fluorescence, primary screen (AID 1148); details: higher = more signal;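 note: score merges 667nm spot fluorescence with signal-to-noise for antibody binding to printed compounds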
# Torsin-1A (Homo sapiens) [8] = target: Torsin-1A (Homo sapiens) (UniProt O14656); assay: TOR1A wild-type binding on microarray – cell lysate, small-molecule microarray, lysate, 635/667 nm, primary screen (AID 1149); details: COS7 hTOR1A-WT lysate, 635 nm fluorescence, higher = more signal
# Torsin-1A (Homo sapiens), sequence (O14656 whole entry, looked up): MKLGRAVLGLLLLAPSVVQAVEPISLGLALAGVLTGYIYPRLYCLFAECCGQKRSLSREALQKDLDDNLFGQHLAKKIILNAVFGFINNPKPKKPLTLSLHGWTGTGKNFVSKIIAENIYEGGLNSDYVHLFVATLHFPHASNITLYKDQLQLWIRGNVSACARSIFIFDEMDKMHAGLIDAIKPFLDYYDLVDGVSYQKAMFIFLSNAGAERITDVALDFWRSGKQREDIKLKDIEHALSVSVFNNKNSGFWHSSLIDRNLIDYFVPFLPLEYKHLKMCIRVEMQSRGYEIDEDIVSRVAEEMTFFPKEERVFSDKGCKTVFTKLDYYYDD
# Torsin-1A (Homo sapiens) [9] = target: Torsin-1A (Homo sapiens) (UniProt O14656); assay: torsin A mutant lysate binding on microarrays – cell lysate, small-molecule microarray, COS7 lysate, 635/667 nm fluorescence, primary screen (AID 1150); details: COS7 hTOR1A mutant lysate, 635 nm fluorescence, higher = more signal;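 note: score pools 667 nm emission and signal to noise measuring lysate protein binding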
# [10] = test system: Sonic hedgehog protein (Shh); assay: Sonic hedgehog microarray binding compounds – biochemical, small-molecule microarray, 635/667 nm fluorescence, primary screen (AID 1151); details: 635 nm fluorescence, higher = more signal;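 note: Shh protein binding to compounds spotted on small-molecule microarray slides; score combines spot fluorescence intensity with signal-to-noise across triplicate slides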
Compound,composite z-score [1],z-score [2],z-score [3],z-score [4],z-score [5],composite z-score [6],composite z-score [7],composite z-score (Torsin-1A (Homo sapiens) [8]),composite z-score (Torsin-1A (Homo sapiens) [9]),composite z-score [10]
O=C1C[C@@H](O)[C@@H](O)[C@@H]2[C@@H]3C(=O)N(C4CCCCC4)C(=O)[C@@H]3CC[C@@H]12,0.0446,0.0366 (inactive),0.749 (inactive),-0.0223 (inactive),-0.393 (inactive),0.148,-0.145,-0.0977,0.311,0.684
CCN1C(=O)[C@H]2[C@H]3[C@H](O)[C@H](O)CC(=NNC(=O)OCc4ccccc4)[C@@H]3CC[C@H]2C1=O,0.0743,0.235 (inactive),0.511 (inactive),-0.746 (inactive),-0.506 (inactive),0.131,-0.0986,-0.425,0.151,0.475
CCOC(=O)CCN1C(=O)[C@H]2[C@@H]3C(=CC[C@H]2C1=O)C(=O)[C@H]1O[C@H]1[C@H]3O,-0.544,-5.94 (inactive),0.737 (inactive),0.79 (inactive),28.7 (active),-0.7,-0.253,-0.47,0.914,-0.87
COC(=O)[C@H](C)NC(=O)CCC1CC(OC(=O)NCCc2ccc(F)cc2)CC2(CCCC(COC(=O)NCC3CCCCC3)O2)O1 (stereo not given in full),0.374,-2.59 (inactive),0.0852 (inactive),0.819 (inactive),0.676 (inactive),0.915,-0.0963,-0.0051,0.348,0.886
CCOC(=O)[C@H](Cc1ccccc1)NC(=O)CCC1CC(OC(=O)NCc2ccc3c(c2)OCO3)CC2(CCCC(COC(=O)NCCCN3CCCC3=O)O2)O1 (stereo not given in full),0.0512,-1.98 (inactive),0.14 (inactive),1.01 (inactive),-0.257 (inactive),0.669,-0.0736,0.408,0.078,1.53
O=C1[C@H]2CCn3c(=O)n(Cc4cc5c(cc4Cl)OCO5)c(=O)n3[C@H]2[C@H](O)[C@@H]2O[C@H]12,-0.509,-0.926 (inactive),0.529 (inactive),-0.925 (inactive),-0.0963 (inactive),-0.0064,-0.215,-0.22,-0.343,0.853
C=C(C)C(=O)OC[C@H]1CN2[C@@H](CC[C@@H](C)[C@@H]2c2ccc(Br)cc2)C(=O)O1,-0.219,0.411 (inactive),-0.694 (inactive),-0.654 (inactive),-0.777 (inactive),0.0906,-0.154,0.334,0.0188,0.0827
CC(CCC(=O)OC[C@H]1O[C@H](C#Cc2ccccc2)C=C[C@@H]1Oc1ccc(C)cc1)=NOC(C)CN1CCCCc2nc(C)c(C)cc21 (stereo not given in full),-0.271,-1.13 (inactive),0.455 (inactive),-0.561 (inactive),1.1 (inactive),-0.0512,-0.246,-0.453,-0.269,0.517
CC1(C)O[C@H]2OC([C@H](O)CON3C(=O)c4ccccc4C3=O)[C@H](O)[C@H]2O1 (stereo not given in full),-0.0105,0.929 (inactive),0.425 (inactive),0.831 (inactive),0.266 (inactive),-0.467,0.0319,0.0012,0.129,0.0991
OC[C@H]1O[C@H](C#Cc2ccccc2)C=C[C@@H]1O,0.0146,-0.574 (inactive),-0.385 (inactive),-1.07 (inactive),0.186 (inactive),0.431,0.0227,-0.339,0.141,0.363
CCOC(=O)CCN1C(=O)[C@H]2[C@H]3[C@H](O)[C@H](O)CC(=NOCC=C(C)CCC=C(C)C)[C@@H]3CC[C@H]2C1=O,0.377,0.16 (inactive),0.0232 (inactive),0.875 (inactive),0.427 (inactive),0.111,0.0756,0.957,0.588,1.02
CCCNC(=O)OC[C@H]1O[C@H](CCON=C[C@@H](NS(=O)(=O)c2ccc(C)cc2)[C@H](C)C=CCC(=O)OC)C=C[C@@H]1Oc1ccc(OC)cc1,-0.208,-1.47 (inactive),0.169 (inactive),3.17 (inactive),0.26 (inactive),-0.0974,0.316,0.0067,0.488,-0.0635
COC(=O)[C@@H]1CC[C@H](C)[C@@H](c2ccc(C)cc2)N1C(=O)c1ccc(C=NO[C@@H](C)c2cc(-c3c(C)cc(C)cc3C)no2)cc1,0.153,-1.31 (inactive),0.209 (inactive),-0.0591 (inactive),-0.187 (inactive),0.152,-0.0986,1.62,0.763,0.707
CO[C@H]1COC(=O)CC=C[C@H](C)[C@H](OC)COC(=O)[C@@H](C)NC(=O)CC=C[C@@H]1C,-0.0492,-0.379 (inactive),-0.727 (inactive),0.276 (inactive),0.314 (inactive),-0.201,-0.179,2.9,1.82,2.06
O=C(NN=C1C[C@@H](O)[C@@H](O)[C@@H]2[C@@H]3C(=O)N(c4ccc(F)cc4F)C(=O)[C@@H]3CC[C@H]12)OCc1ccccc1,-0.0874,-0.845 (inactive),0.0604 (inactive),-0.299 (inactive),0.139 (inactive),0.727,-0.101,0.671,1.13,-0.836
